This excerpt belongs to a sample that is enriched for hits.
miR122 inh – activators of miR-122 sensor in Huh7 cells. activation, % at 12.5 µM. AID 623901. hit rate 0.14% among 340,000. Huh7 psiCHECK-miR122 Renilla luciferase sensor, 48 h;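 active = mean activation of 30% or more, with every replicate also reaching 30%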;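 note: 0% = median of neutral control wells and 100% = median of positive control wells; higher luciferase signal means stronger suppression of miR-122 activity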
Starred values were filed as active, the others as inactive.

SMILES	miR122 inh
Oc1ccccc1/C=N/Nc1nc2ccccc2o1	48*
C/C=C/c1cnc2c(c1)C(=O)N([C@@H](C)CO)C[C@H](C)[C@H](CN(C)C(=O)c1cccnc1)O2	3
C=C(C)CN(CC)C(=O)COc1ccc(S(=O)(=O)Nc2ccc(OC)cc2)cc1	-186
CCOC(=O)CSc1nnnn1-c1cccc2ccccc12	38*
CCCN(C)C[C@H]1Oc2cc(Br)ccc2S(=O)(=O)N([C@@H](C)CO)C[C@H]1C	1
CCCC(NS(=O)(=O)c1ccc(Br)cc1)C(=O)O (stereo not drawn)	36*
C[C@@H]1CN([C@H](C)CO)S(=O)(=O)c2ccc(C#Cc3ccccc3)cc2O[C@@H]1CN(C)C(=O)Nc1ccc2c(c1)OCO2	1
COc1cc(C)c(S(=O)(=O)NOCc2ccc([N+](=O)[O-])cc2)c(C)c1C	-323
C[C@@H]1CN([C@H](C)CO)S(=O)(=O)c2ccc(-c3cccnc3)cc2O[C@@H]1CN(C)Cc1ccccn1	7
COc1ccccc1S(=O)(=O)N(C)C[C@H]1Oc2ncc(-c3ccc(C)cc3)cc2C(=O)N([C@H](C)CO)C[C@H]1C	1
C[C@@H]1CN([C@H](C)CO)C(=O)c2cccc(NC(=O)c3nc4ccccc4s3)c2O[C@@H]1CN(C)Cc1ccc(C(=O)Nc2ccccc2N)cc1	-95
Cc1ccc(-c2cnc3c(c2)C(=O)N([C@H](C)CO)C[C@@H](C)[C@H](CN(C)C(=O)c2ccncc2)O3)cc1	0
CC(=O)Nc1ccc2c(c1)C(=O)N(C)[C@H]1CC[C@@H](CC(=O)NCc3ccc(Cl)cc3)O[C@H]1CO2	-130
Cc1ccccc1NCN1C(=O)C2C3C=CC(C3)C2C1=O (stereo not drawn)	34*
COc1cccc(NS(=O)(=O)c2ccc(Br)s2)c1	-218
COCC#Cc1cnc2c(c1)C(=O)N([C@H](C)CO)C[C@H](C)[C@H](CN(C)S(=O)(=O)c1cccc(OC)c1)O2	7
COc1ccccc1-c1ccc2c(c1)O[C@@H](CN(C)C(=O)Nc1ccccc1)[C@@H](C)CN([C@@H](C)CO)S2(=O)=O	-1
COc1cccc(-c2ccc3c(c2)O[C@@H](CN(C)C(=O)C2CCCCC2)[C@@H](C)CN([C@H](C)CO)S3(=O)=O)c1	0
C[C@H](CO)N1C[C@H](C)[C@@H](CN(C)S(=O)(=O)c2cn(C)cn2)Oc2cc(C#Cc3ccc(F)cc3)ccc2S1(=O)=O	-27
C[C@H]1CN([C@@H](C)CO)C(=O)c2cccc(NC(=O)NC3CCCCC3)c2O[C@@H]1CN(C)Cc1ccc(C(F)(F)F)cc1	-121
C[C@@H]1CN([C@H](C)CO)S(=O)(=O)c2ccc(C#C[C@@H](C)O)cc2O[C@H]1CN(C)Cc1cccnc1	2
C[C@H](CO)N1C[C@H](C)[C@H](CN(C)Cc2ccc(Oc3ccccc3)cc2)Oc2ncc(-c3cccnc3)cc2C1=O	5
C[C@H](O)C#Cc1ccc2c(c1)O[C@H](CN(C)CC1CCOCC1)[C@@H](C)CN([C@@H](C)CO)S2(=O)=O	-3
COC1=CC(=O)C=C(OC)C1=O	57*
Cn1cnc(S(=O)(=O)N2C[C@@H](O)COC[C@H]3O[C@@H](CC(=O)NC4CCCC4)CC[C@@H]32)c1	-127
SMILES	miR122 inh
COc1ccc(C(C)(C)C)cc1NS(=O)(=O)c1cccc2cccnc12	-117
C[C@H](CO)N1C[C@H](C)[C@H](CN(C)Cc2cccnc2)Oc2ncc(-c3ccc(F)cc3)cc2C1=O	-5
CCCNC(=O)N(C)C[C@@H]1Oc2ncc(C#Cc3ccccc3F)cc2C(=O)N([C@H](C)CO)C[C@H]1C	3
CCCC(=O)Nc1ccc2c(c1)C(=O)N(C)[C@H]1CC[C@@H](CC(=O)NCC(F)(F)F)O[C@H]1CO2	-143
COC(=O)C[C@H]1CC[C@@H]2[C@@H](COc3ccc(NC(=O)c4cnccn4)cc3C(=O)N2C)O1	37*
COc1ccc(C#Cc2cnc3c(c2)C(=O)N([C@H](C)CO)C[C@H](C)[C@H](CN(C)Cc2ccccc2)O3)cc1OC	-7
C[C@H](CO)N1C[C@H](C)[C@H](CN(C)S(=O)(=O)c2ccccc2)Oc2ncc(C#Cc3ccccc3F)cc2C1=O	15
COc1ccc(NC(=O)c2cccc(S(=O)(=O)Nc3ccc(Br)cc3)c2)cn1	-103
Cc1cc(CN(C)C(=O)c2cc(COc3ccc4ncccc4c3)on2)on1	35*
Cc1nc2ccc(NS(=O)(=O)c3c(C)c(C)cc(C)c3C)cc2s1	-125
COc1ccccc1-c1ccc2c(c1)O[C@@H](CN(C)C(=O)c1ccncc1)[C@@H](C)CN([C@@H](C)CO)S2(=O)=O	-4

Compound activity (PubChem)
